Measured values published in PubChem BioAssay (NCI).
This is part of a sample that, as a whole, favours compounds with a hit. Of some 79,000 tested, about 15% had one in any assay. Unmarked numbers belong to inactive results. The source made the active and inactive calls. No stated cut-off is given here; in the data, active means growth inhibition above about 70%; inactive means the rest.

Assay: NCI Yeast Anticancer Drug Screen. Data for the sgs1 mgt1 strain (AID 161);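 further: 0% = growth of cultures given vehicle only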
Conditions: S. cerevisiae sgs1 mgt1 strain, at 50.0 µM, hits give high values
Protocol: Growth inhibition of yeast strains with defined genetic alterations is measured as a screen for potential anti-cancer activity. Selected strains with alterations in DNA damage repair or cell cycle control were exposed to compounds and growth inhibition was measured relative to vehicle treated controls. The strain used in this assay is sgs1 mgt1

| Compound | growth inhibition |
| --- | --- |
| CC(=O)OCC1OC(N2C(c3ccccc3)=CC(c3ccco3)C(C#N)=C2S)C(OC(C)=O)C(OC(C)=O)C1OC(C)=O (stereo not given) | 13.8% |
| CCN(c1ccccc1)c1cc2c(cc1[N+](=O)[O-])no[n+]2[O-] | 98.3% (active) |
| COC(=O)C(=O)C(C(=O)C=C(C)C)C(=O)C(=O)Nc1cc(C(F)(F)F)ccc1Cl (stereo not given) | 6% |
| CCCc1cccc[n+]1CC(=O)c1ccccc1 | 4.95% |
| O=c1[nH]c(Nc2ccccc2)nc2c1ncn2CC(O)CSCCO (stereo not given) | 26.7% |
| O=[N+]([O-])c1ccc(CCCc2ccc([N+](=O)[O-])cc2)cc1 | 58.9% |
| O=[N+]([O-])c1ccc(-c2cn(-c3ccc(Cl)cc3)cn2)cc1 | 7.5% |
| C=C1C(=O)O[C@H]2C1[C@H](OC(=O)/C(C)=C\COC(C)=O)C[C@]1(CO1)[C@@H]1[C@H](O)[C@H]3O[C@@]3(C)[C@@H]12 (stereo not given in full) | -13% |
| CC1(C)CC(=O)c2c(N)n[nH]c2C1 | -8.55% |
| CC1SC(=S)NC1=O (stereo not given) | -10.8% |
| COC(=O)C(Cc1ccccc1)NCCN (stereo not given) | -3.9% |
| O=C(O)C12CCCCC1CCCC2 (stereo not given) | -6.25% |
| CC(C)N(C(=O)C1C2CCC(CC2)C1C(=O)N(C(C)C)C(C)C)C(C)C (stereo not given) | 11.3% |
| CCOC(=O)COc1cc2c(cc1C(C)c1ccc(OCc3ccccc3)c(OC)c1)OCO2 (stereo not given) | -9.7% |
| Cc1cc2nc(Cl)n(C3OC(CO)C(O)C3O)c2cc1C (stereo not given) | 0.15% |
| C/C=C(\CC)C(C)(C#N)C(=O)OCC (stereo not given) | -21.2% |
| O=c1cc[nH]c2cc(C(F)(F)F)ccc12 | -16.7% |
| COC(=O)C1=C(C(=O)OC)P2(C)(C)OC(c3ccccc3)CN2C1(c1ccccc1)c1ccccc1 (stereo not given) | -2.4% |
| CCOC(=O)C(CC)(C(=O)OCC)C(C)C | -17.9% |
| c1ccc(-c2nc3ccccc3n2CCc2ccncc2)nc1 | 14% |

| Compound | growth inhibition |
| --- | --- |
| Cc1ccc(C(=O)N(C(C)C)C(C)C)cc1N=NN(C)C | -31.1% |
| CSc1nc(-c2ccc([N+](=O)[O-])cc2)oc1/N=C/c1ccc([N+](=O)[O-])cc1 | -14.6% |
| O=C(C(=O)c1ccccc1)c1ccccc1 | 11.7% |
| CCCCCCCCN(CCCCCCCC)CC(O)c1cc(-c2ccccc2)nc2c(-c3ccccc3)cccc12 (stereo not given) | 49.2% |
| CCN(CC)C(=S)N/N=C/c1ccccn1 | 91% (active) |
| O=C(NNc1nc(N2CCOCC2)nc(N2CCOCC2)n1)c1ccccc1 | 10.9% |
| COc1ccc(N2N=NN(C(C)C)/C2=C(/Cl)c2nnnn2-c2ccc(OC)cc2)cc1 | 33.8% |
| COc1cccc(-c2cc(=O)c3cccc(CC(=O)O)c3o2)c1 | -11.6% |
| CN1CCN(Cc2oc(CO)cc(=O)c2O)CC1 | 5.2% |
| CCN(CC)c1c(C)nnn1C1OC(COC(C)=O)C(OC(C)=O)C(OC(C)=O)C1OC(C)=O (stereo not given) | -19.9% |
| C=CCCCCCCCCC(=O)OC1CCCCC1 | 11.1% |
| Nc1ccc(C(=O)CC(N)C(=O)O)cc1O (stereo not given) | -6.9% |
| COC(=O)c1nn(-c2ccccc2)c(=O)cc1N=[N+]=[N-] | -39.2% |
| CC(=O)CCCO | -0.8% |
| N#Cc1c(N2CCCC2)ncn(Cc2ccccc2)c1=S | -8.4% |
| CCCCCC(=O)/C=C/Sc1n[nH]c(=O)[nH]c1=O | 64.2% |
| CCOC(=O)NN(C(=O)OCC)C(C(=O)c1ccccc1)N(NC(=O)OCC)C(=O)OCC | 16.9% |
| S=C1Cc2c(-c3ccccc3)cc(-c3ccc(Cl)cc3)nc2-c2ccccc2N1 | 5.65% |
| CCOC(C#CC(=O)C(C)C)OCC | 0.85% |
| O=C(C#CP(=O)(O)c1ccccc1)c1ccccc1 | -6.2% |
